Laboratory results published in PubChem BioAssay (NCATS).
Inconclusive results are not listed. The source made the active and inactive calls. Unless noted, the call rests on the fitted dose curve; in most records, active means well fitted curve in the direction sought with a large enough effect; inconclusive means small, poorly fitted or top-dose-only effect, or another doubt; inactive means no such curve, though single readings can be large; an effect the other way counts as inactive or inconclusive.

Assays:
[1] = Cell Viability - BJ (AID 421; calls by dose curve;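 further: potency means the concentration at half of the fitted maximal effect; cells exposed to compound for 40 hours at 37 °C before readout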); details: BJ fibroblast viability, qHTS
Outline: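 Cytotoxicity in human BJ foreskin fibroblasts is scored as loss of cellular ATP after a 40-hour exposure, measured by luciferase luminescence. Controls are DMSO and 100 uM tamoxifen.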

[2] = Cell Viability - Jurkat (AID 426;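 active means dose-dependent loss of cell ATP signal giving a full or clear fitted curve, ranked by lower potency value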;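 further: potency means the concentration at half of the fitted maximal effect; cells exposed to compound for 40 hours at 37 °C before ATP read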); details: qHTS
Outline: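 Seed 5000 Jurkat E6-1 cells/well; add compound; incubate 40 hr at 37 °C; add CellTiter-Glo; wait 20 min at room temperature; read luminescence. Fit concentration-response with Hill equation for AC50.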

[3] = Cell Viability - Hek293 (AID 427;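 active means compounds whose dose-response curve shows a full or clear partial loss of cell viability, called from curve shape rather than a numeric limit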;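 further: potency means the concentration at half of the fitted maximal effect; cells exposed to compound for 40 hours at 37 °C before reading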); details: qHTS
Outline: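 qHTS, human embryonic kidney (adenovirus-transformed) cells; 40 hr cpd, 37 °C; CellTiter-Glo ATP luminescence. Norm: DMSO = 0, 100 uM tamoxifen = 100% inhibition. Hill-fit AC50.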

[4] = Cell Viability - HepG2 (AID 433; calls by dose curve;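 further: potency means the concentration at half of the fitted maximal effect; cells exposed to compound for 40 hours; potency for ATP loss meaning cytotoxicity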); details: qHTS
Outline: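 Cytotoxicity read as ATP loss (CellTiter-Glo luminescence) after 40 hr compound exposure of HepG2, 1500 cells/well, 37 °C. AC50 by Hill equation; 0% set by DMSO, 100% inhibition by 100 uM tamoxifen.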

[5] = Cell Viability - MRC5 (AID 434; calls by dose curve;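 further: potency means the concentration at half of the fitted maximal effect; cells exposed to compound for 40 hours at 37 °C; potency reflects cytotoxicity seen as loss of intracellular ATP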); details: MRC5 lung fibroblast viability, qHTS
Outline: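 MRC5 normal human lung fibroblasts (1500/well) were treated with compounds for 40 hr at 37 °C in complete medium, and viable cells were measured as intracellular ATP by CellTiter-Glo luminescence. AC50 came from Hill fits, normalized to DMSO and 100 uM tamoxifen.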

[6] = Cell Viability - SK-N-SH (AID 435; calls by dose curve; further: potency means the concentration at half of the fitted maximal effect); details: SK-N-SH neuroblastoma cell viability qHTS
Outline: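 qHTS cytotoxicity: CellTiter-Glo ATP luminescence after 40 h compound exposure of human neuroblastoma SK-N-SH cells at 37 °C. AC50 derived by Hill-equation fitting, with DMSO as basal and 100 uM tamoxifen as full inhibition.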

[7] = molecular target: Mitogen-activated protein kinase 10 (Mus musculus) (UniProt Q61831); test: JNK3 AlphaScreen Assay (AID 530; active means well fitted curve in either direction with a large enough effect, not every such curve was filed as active;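 further: kinase came from lysate of stimulated human HepG2 cells; signal reports phosphorylation of biotinylated GST-cJun 1-79 at Ser73 with 10 µM ATP; on the % scale 0 is the no-effect control and ±100 the full control effect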); details: JNK3 lysate, c-Jun phosphorylation; series mostly up to 57.1 µM
Outline: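 JNK3 came from HepG2 lysates pre-activated with IL-1beta and TNF-alpha and phosphorylated biotinylated GST-cJun (1-79) at 10 uM ATP, pH 7.6, room temperature. Compounds were titrated. AlphaScreen signal used anti-phospho-cJun (Ser73) antibody.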

[8] = Cell Viability - N2a (AID 540); details: N2a mouse neuroblastoma cell viability; activity change, negative = cytotoxicity: at 92.2 µM (top of the series); further: nearly all actives have a fitted effect of over 45% in size; further: potency means the concentration at half of the fitted maximal effect;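 on activity change, negative = cytotoxicity: plate controls were DMSO alone for no effect and tamoxifen control for full effect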
Outline: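 First, 1500 N2a cells per well incubate 5 hr at 37 °C; next, compounds are added and incubated 40 hr at 37 °C; finally CellTiter-Glo is added and luminescence read after 20 min, with AC50 derived by Hill modeling.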

[9] = Cell Viability - NIH 3T3 (AID 541); details: NIH 3T3 cell viability, qHTS; activity change, negative = cytotoxicity: at 92.2 µM (top of the series);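 further: cells exposed to compound for 40 hours; plate controls were DMSO alone for no effect and tamoxifen positive control for full effect; nearly all actives have a fitted effect of over 25% in size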
Outline: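 AC50 values reflect concentration-dependent loss of intracellular ATP in NIH 3T3 cells after 40 hr treatment in complete culture medium, quantified by luciferase-based luminescence.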

[10] = Cell Viability - HUV-EC-C (AID 542); details: HUV-EC-C endothelial cell viability, qHTS; series mostly up to 92.2 µM;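 further: cells exposed to compound for 40 hours; nearly all actives have a fitted effect of over 35% in size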; further: potency means the concentration at half of the fitted maximal effect; on activity change, negative = cytotoxicity: on the % scale 0 is the no-effect control and ±100 the full control effect
Outline: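 Decrease in cellular ATP, quantified by luciferase luminescence, reflects toxicity in normal human vascular endothelial HUV-EC-C cells given compound for 40 hr in complete culture medium. Values are AC50s from concentration-response curves.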

[11] = Cell Viability - H-4-II-E (AID 543); details: H-4-II-E rat hepatoma viability; series mostly up to 92.2 µM;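 further: cells exposed to compound for 40 hours; nearly all actives have a fitted effect of over 35% in size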; further: potency means the concentration at half of the fitted maximal effect
Outline: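 Here, cytotoxicity is measured in the rat hepatoma line H-4-II-E as loss of intracellular ATP after 40 hr compound treatment, detected by luciferase luminescence.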

[12] = Cell Viability - SH-SY5Y (AID 544); details: SH-SY5Y neuroblastoma cell viability; viability change, negative = cytotoxic: at 92.2 µM (top of the series);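 further: cells exposed to compound for 40 hours; nearly all actives have a fitted effect of over 55% in size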; further: potency means the concentration at half of the fitted maximal effect
Outline: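 Cytotoxicity is scored as a concentration-dependent fall in intracellular ATP in human SH-SY5Y cells treated 40 hr in complete culture medium. Potency is expressed as AC50 from a Hill equation fit.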

[13] = Cell Viability - Renal Proximal Tubule (AID 545); details: renal proximal tubule cells viability, primary cells of rat origin; series mostly up to 91.7 µM;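 further: cells exposed to compound for 40 hours; nearly all actives have a fitted effect of over 40% in size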; further: potency means the concentration at half of the fitted maximal effect
Outline: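 Viability taken as intracellular ATP (CellTiter-Glo luminescence) after 40 hr, 37 °C compound treatment of primary proximal tubule cells from rat kidney, 1000 cells/well; Hill-equation fits of qHTS concentration-response data gave AC50.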

[14] = Cell Viability - Mesenchymal (AID 546); details: mesenchymal cells viability, qHTS; series mostly up to 91.7 µM;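 further: cells exposed to compound for 40 hours before reading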; further: potency means the concentration at half of the fitted maximal effect
Outline: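 Normal human renal glomerulus-derived kidney mesenchymal cells, 1000 per well in complete medium, were treated with compounds for 40 hr at 37 °C. Viability was read as intracellular ATP by CellTiter-Glo luminescence; AC50 values came from Hill-equation fits of qHTS concentration-response data.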

[15] = Cellular Toxicity (caspase-3) HepG2 (AID 654); details: HepG2 caspase-3 activation, luminescence; series mostly up to 92.2 µM; further: potency means the concentration at half of the fitted maximal effect;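 on caspase-3 activation: cells exposed to compound for 16 hours before reading; 0% = DMSO alone and 100% = caspase signal from 100 µM tamoxifen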
Outline: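 qHTS, HepG2, 1500 cells/well, complete medium; cpd 16 h 37 °C; Caspase-Glo 3/7, 20 min RT; lum. Norm: DMSO vs 100 uM tamoxifen; AC50 Hill fit.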

[16] = Cellular Toxicity (caspase-3) BJ (AID 658); details: BJ fibroblasts, luminescence, normalized: DMSO 0%, staurosporine 100%; series mostly up to 91.7 µM
Outline: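 Luminescent aminoluciferin-substrate cleavage reports caspase 3/7 activity in normal human BJ fibroblasts after 16 hr compound exposure at 37 °C. Normalized to DMSO (basal) and 10 uM staurosporine (100%); AC50 from Hill fit of concentration-response.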

[17] = Cellular Toxicity (caspase-3) Jurkat (AID 655); details: Jurkat caspase-3 activation, luminescence; caspase-3 activation: at 92.2 µM (top of the series), DMSO = 0%, tamoxifen = 100%;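 further: cells exposed to compound for 16 h at 37 °C before reading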
Outline: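 Luminescent Caspase-Glo 3/7 read-out (20 min, room temperature) after 16 h compound treatment at 37 C of 5000 Jurkat cells per well. AC50 derived by Hill-equation fitting, scaled between DMSO basal and 100 uM tamoxifen stimulation.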

[18] = Cellular Toxicity (caspase-3) HUV-EC-C (AID 656); details: HUV-EC-C cells, caspase-3 activation (apoptosis), vehicle = 0, 100 µM tamoxifen = 100%; series mostly up to 92.2 µM
Outline: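 Luminescent Caspase-Glo 3/7 readout after 16 h, 37 °C compound exposure of HUV-EC-C endothelial cells, 1000 per well, complete medium. AC50 derived by Hill fitting, with DMSO as baseline and 100 uM tamoxifen as full activation.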

[19] = Cellular Toxicity (caspase-3) SHSY5Y (AID 657); details: SH-SY5Y caspase-3 activation, DMSO zero, 10 µM staurosporine = 100%; series mostly up to 91.7 µM
Outline: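 Luminescent Caspase-Glo 3/7 read-out, 1 hr room temperature, follows 16 hours of compound treatment of SH-SY5Y cells at 37 °C. Normalization: DMSO basal, 10 uM staurosporine as 100%; AC50 values from Hill-equation concentration-response fits.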

[20] = Cellular Toxicity (caspase-3) MRC-5 (AID 659); details: MRC-5 cells, luminescence, normalized: DMSO 0%, 10 µM staurosporine 100%; series mostly up to 91.7 µM
Outline: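 Luminescence from caspase-cleaved aminoluciferin substrate (Caspase-Glo 3/7, 1 hr RT) reports caspase 3/7 activity in MRC-5 lung fibroblasts after 16 hr compound exposure. Normalized to DMSO basal and 10 uM staurosporine as 100%; AC50 from Hill fits.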

CC1=C(/C=C/C(C)=C/C=C/C(C)=C\C=O)C(C)(C)CCC1
active: Potency [1] 24.4 µM | Potency [2] 22.2 µM | Potency [3] 51.9 µM | Potency [4] 66.1 µM | Potency [5] 39.8 µM | Potency [6] 31.7 µM | Potency [8] 25.1 µM | activity change, negative = cytotoxicity [9] -120% | Potency [10] 31.6 µM | Potency [11] 12.6 µM | Potency [12] 20 µM | Potency [13] 12.6 µM | Potency [14] 12.6 µM | Potency [15] 63.1 µM
inactive: outcome [7] | outcome [16]

CC(C)(c1cc(Br)c(OCC(Br)CBr)c(Br)c1)c1cc(Br)c(OCC(Br)CBr)c(Br)c1 (stereo not drawn)
inactive: Potency [1] > 92 µM | Potency [3] > 92 µM | Potency [4] > 92 µM | Potency [5] > 92 µM | Potency [6] > 92 µM | outcome [7] | activity change, negative = cytotoxicity [8] 5.75% | Potency [9] | Potency [10] | Potency [11] | Potency [12] | Potency [14] | Potency [15] | outcome [18] | outcome [19] | outcome [16] | outcome [20]
active: Potency [2] 46.9 µM | caspase-3 activation [17] 99.2%

CCC(C)=O
inactive: Potency [1] > 92 µM | Potency [2] > 92 µM | Potency [3] > 92 µM | Potency [4] > 92 µM | Potency [5] > 92 µM | Potency [6] > 92 µM | outcome [7] | activity change, negative = cytotoxicity [8] -16.1% | Potency [9] | Potency [10] | Potency [11] | Potency [12] | Potency [13] | Potency [15] | caspase-3 activation [17] -0.0185% | outcome [18] | outcome [19] | outcome [16] | outcome [20]

CCOC(=O)OCC
inactive: Potency [1] > 92 µM | Potency [2] > 92 µM | Potency [3] > 92 µM | Potency [4] > 92 µM | Potency [5] > 92 µM | Potency [6] > 92 µM | outcome [7] | activity change, negative = cytotoxicity [8] -11.2% | Potency [9] | Potency [10] | Potency [11] | Potency [12] | Potency [13] | Potency [14] | Potency [15] | outcome [18] | outcome [19] | outcome [20]

Nc1cccc(O)c1
inactive: Potency [1] > 92 µM | Potency [2] > 92 µM | Potency [3] > 92 µM | Potency [4] > 92 µM | Potency [5] > 92 µM | Potency [6] > 92 µM | outcome [7] | activity change, negative = cytotoxicity [8] 4.14% | Potency [9] | Potency [10] | Potency [11] | Potency [12] | Potency [13] | Potency [15] | caspase-3 activation [17] 0.69% | outcome [16] | outcome [20]

CC#N
inactive: Potency [1] > 92 µM | Potency [2] > 92 µM | Potency [3] > 92 µM | Potency [4] > 92 µM | Potency [5] > 92 µM | Potency [6] > 92 µM | outcome [7] | activity change, negative = cytotoxicity [8] 0.749% | Potency [9] | Potency [10] | Potency [11] | Potency [12] | Potency [13] | Potency [15] | caspase-3 activation [17] 1.05% | outcome [18] | outcome [19] | outcome [16] | outcome [20]

Cc1ccco1
inactive: Potency [1] > 92 µM | Potency [2] > 92 µM | Potency [3] > 92 µM | Potency [4] > 92 µM | Potency [5] > 92 µM | Potency [6] > 92 µM | outcome [7] | activity change, negative = cytotoxicity [8] 0.379% | Potency [9] | Potency [10] | Potency [11] | Potency [12] | Potency [13] | Potency [14] | Potency [15] | outcome [20]

c1ccc(Nc2ccccc2)cc1
inactive: Potency [1] > 92 µM | Potency [2] > 92 µM | Potency [3] > 92 µM | Potency [4] > 92 µM | Potency [5] > 92 µM | Potency [6] > 92 µM | outcome [7] | activity change, negative = cytotoxicity [8] -5.87% | Potency [9] | Potency [10] | Potency [11] | Potency [12] | Potency [13] | Potency [15] | caspase-3 activation [17] 1.36% | outcome [18] | outcome [19] | outcome [16]

Cc1ccc(C#N)cc1
inactive: Potency [1] > 92 µM | Potency [2] > 92 µM | Potency [3] > 92 µM | Potency [4] > 92 µM | Potency [5] > 92 µM | Potency [6] > 92 µM | outcome [7] | activity change, negative = cytotoxicity [8] 6% | Potency [9] | Potency [10] | Potency [11] | Potency [12] | Potency [13] | Potency [15] | caspase-3 activation [17] 0.554% | outcome [18] | outcome [19] | outcome [16] | outcome [20]

CC(C)Cc1nccs1
inactive: Potency [1] > 92 µM | Potency [2] > 92 µM | Potency [3] > 92 µM | Potency [4] > 92 µM | Potency [5] > 92 µM | Potency [6] > 92 µM | outcome [7] | activity change, negative = cytotoxicity [8] 2.65% | Potency [9] | Potency [10] | Potency [11] | Potency [12] | Potency [13] | Potency [15] | caspase-3 activation [17] 1.45% | outcome [18] | outcome [19] | outcome [16] | outcome [20]

Cc1ccc(CO)cc1
inactive: Potency [1] > 92 µM | Potency [2] > 92 µM | Potency [3] > 92 µM | Potency [4] > 92 µM | Potency [5] > 92 µM | Potency [6] > 92 µM | outcome [7] | activity change, negative = cytotoxicity [8] -2.9% | Potency [9] | Potency [10] | Potency [11] | Potency [12] | Potency [14] | Potency [15] | caspase-3 activation [17] 2.2% | outcome [18] | outcome [19] | outcome [16] | outcome [20]

[O-]/[N+](=N\O)c1ccccc1
inactive: Potency [1] > 92 µM | Potency [2] > 92 µM | Potency [3] > 92 µM | Potency [4] > 92 µM | Potency [5] > 92 µM | Potency [6] > 92 µM | outcome [7] | activity change, negative = cytotoxicity [8] 0.0649% | Potency [9] | Potency [10] | Potency [11] | Potency [12] | Potency [13] | Potency [15] | caspase-3 activation [17] -1.18% | outcome [18] | outcome [19] | outcome [16] | outcome [20]
